Drawing on PubChem BioAssay (NCATS), this text covers Potency for 17 molecules.

The structures appear in SMILES notation. Inconclusive results are not listed. Where a call stands in place of a potency, no number is given. Calls of active or inactive are those of the source. Calls come from the whole dose curve; as a rule, active = well fitted inhibition curve with a large enough effect; inconclusive = small, poorly fitted or top-dose-only effect; inactive = flat fitted curve, though single readings scatter.

This assay concerns the target Aldehyde dehydrogenase, mitochondrial (Homo sapiens) (UniProt P05091). The assay is described as follows: qHTS for Inhibitors of the Aldehyde Dehydrogenase Family (ALDH2) Primary screen (AID 2061308). Note: nearly all actives have a fitted effect of over 55% in size. As to conditions: ALDH2 enzyme inhibition qHTS, 1536-well; series mostly up to 56 µM.
As for `O=[S+]([O-])(c1c(F)cccc1F)N1CCN([S+](=O)([O-])c2c(F)c(F)c(F)c(F)c2F)CC1`, the Potency result was “inactive”.

In the case of `O=S(=O)(NCc1ccccc1F)c1ccc(O)c2ncccc12`, the Potency entry was “inactive”. Regarding `COc1cc(OC)c(C(CC(=O)N2CC(C)CC(C)C2)c2ccc3c(c2)OCO3)c(OCC(N)=O)c1` (configuration not stated), the Potency entry was “inactive”. With `CC(=O)c1ccc(-c2csc3ncnc(Sc4nnnn4C)c23)cc1`, the Potency result is “inactive”.

As for `Cc1cc2c(s1)c1cnn(Cc3ccc(S(C)(=O)=O)cc3)c(=O)c1n2C`, the Potency result was “inactive”.

Consider `CC(C)(C)OC(=O)Cc1nnc(C(C(=O)OCc2ccccc2)c2ccccc2)o1` (configuration not stated), for which the Potency entry is “inactive”. To `Cc1cc2c(s1)c1cnn(Cc3ccc(Cl)cc3)c(=O)c1n2C` belongs “inactive”.

Regarding `C=CCNc1oc(-c2cccc3ccccc23)nc1C#N`, the Potency result was “inactive”.

For `O=C(Nc1ccc(Br)c(Br)c1)Nc1cccc(-c2ccncc2)n1`, the Potency entry is “inactive”. Consider `O=C1C[C@]23C=CCN4CCC5c6cc7c(cc6N1[C@@]5(CC2)C43)OCO7` (some centres not stated), for which the Potency result was “inactive”.

`CC(=O)c1ccc(N2CCN(S(=O)(=O)c3ccc4c(c3)CC(C)N4C(C)=O)CC2)cc1` (configuration not stated): the Potency entry was “inactive”. For the molecule `CCCCn1cnc2cc(C(=O)N3CCCCC3)ccc21`, the Potency result was “inactive”.

Take `O=C(Nc1ccc(S(=O)(=O)Nc2nccs2)cc1)c1ccnc(-c2ccccc2)c1`: the Potency result is “inactive”. With `Cc1nc(CNc2ncnc3ccc(-c4sc(C)nc4C)cc23)cs1`, the Potency entry is “inactive”. As to `O=C(NCCCCN1CCN(c2cccc(Cl)c2Cl)CC1)c1cc2ccccc2s1`, the Potency entry is “inactive”.

As to `O=C(Nc1ccc(S(=O)(=O)Nc2nccs2)cc1)c1ccnc2ccccc12`, the Potency entry is “inactive”. In the case of `COc1ccc([S+](=O)([O-])N2CCN([S+](=O)([O-])c3ccc4c(c3)OCCO4)CC2)c(OC)c1`, the Potency result was “inactive”.
